# Results taken from PubChem BioAssay.
# Values joined by “and” are separate entries in the source; they are usually repeats but may differ in a detail not shown here. Equal values may be shown once. Records with an inconclusive call do not appear. Active and inactive are the calls of the source.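 The calls were made as follows, unless noted: active = compounds whose cell count with miR-34 switched on is under 0.7 times the count with it off; inactive = the rest.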
# Key:
# [1] = Wnt pathway potentiators raising nuclear beta-catenin – imaging, WNT3A-conditioned medium, mouse C2C12, NPC library, primary screen (AID 1117326; in the data active = nuclear beta-catenin stimulation mostly above about 4.2%, no sharp cut-off; inactive = mostly below about 10%); conditions: stronger effect = higher value
# [2] = stimulators of insulin release from INS-1E, primary screen, cell-based, 5 mM glucose, NPC library (AID 1117329;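 active = compound raises insulin release from rat beta cells at 5 mM glucose, no numeric limit stated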); conditions: rat INS-1E insulin secretion, at 10 µM, stronger effect = higher value
# [3] = growth inhibition of GSK3B-pretreated HCT116 cells – cell-based, CellTiter-Glo, 0.2 to 20 µM (AID 1117336;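 active = compounds lowering colon cancer cell viability after pretreatment blocking the GSK3B kinase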); conditions: HCT116 viability after GSK3B inhibitor, at 20 µM, stronger effect = higher value
# [4] = inhibition of endothelial tube formation, primary screen, imaging, VEGF stimulated, CD31 staining, tube area, NPC library (AID 1117340;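 active = compound that reduces growth-factor-driven endothelial tube area in a mixed cell culture, no cutoff stated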); conditions: VEGF-stimulated ADSC/ECFC co-culture, at 10 µM, stronger effect = higher value
# [5] = GLP1 release stimulators, primary, NCI-H716, NPC library (AID 1117341;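 active = compound raises GLP1 secretion from the human gut endocrine cells, with no numeric limit stated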); conditions: NCI-H716 cells, at 10 µM, stronger effect = higher value
# [6] = HCT116 colon cancer cell growth inhibition, primary screen, CellTiter-Glo luminescence, NPC library (AID 1117342;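 active = compounds that lower survival of HCT116 colon cancer cells in the luminescence readout, no numeric limit stated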); conditions: at 20 µM (top of the series)
# [7] = reduced SW480 viability measured with CellTiter-Glo, NPC library, primary (AID 1117343;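 active = compounds that lower viability of the colon cancer cells in the luminescence readout, with no numeric limit stated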); conditions: CellTiter-Glo luminescence; at 20 µM (top of the series) unless noted
# [8] = NPC library primary testing for decreased DLD-1 cell viability via CellTiter-Glo (AID 1117346;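 active = compounds that lower survival of DLD-1 colon cancer cells in the luminescence readout, no cutoff given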); conditions: DLD-1 viability, CellTiter-Glo luminescence; at 20 µM (top of the series)
# [9] = EMT-state selective cytotoxicity in co-culture – imaging, PC-3E GFP, TEM4-18 mCherry, primary screen (AID 1345086;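 active = compounds killing one labelled cell type while sparing the other, by normalised counts and ratio limits, not self-fluorescent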;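 also: cells exposed to compound for 72 h before imaging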;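 as to red/green cell ratio (normalised): normalised mesenchymal count divided by normalised epithelial count so high means epithelial killing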); conditions: PC-3E GFP / TEM4-18 mCherry co-culture, imaging cell counts, at 1 µM
# [10] = viability loss with induced miR-34 in A549 – imaging, A549 dox-inducible miR-34, nuclei and caspase counts, primary screen (AID 1347080); conditions: A549 miR-34 inducible, Hoechst nuclei count, 48 h
# [11] = target: NAD(+) hydrolase SARM1 (Homo sapiens) (UniProt Q6SZW1); test: blocking NAD cleavage by SARM1 SAM-TIR – cell lysate, NAD-Glo luminescence (AID 1508614;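 active = compound whose remaining NAD level is above about 45 nM, limit read from the data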;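 also: higher remaining NAD means stronger inhibition of SARM1 NADase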); conditions: SAM-TIR HEK293T lysate NADase, at 1 µM, stronger effect = higher value
# Sequence of NAD(+) hydrolase SARM1 (Homo sapiens) (Q6SZW1 whole entry, looked up): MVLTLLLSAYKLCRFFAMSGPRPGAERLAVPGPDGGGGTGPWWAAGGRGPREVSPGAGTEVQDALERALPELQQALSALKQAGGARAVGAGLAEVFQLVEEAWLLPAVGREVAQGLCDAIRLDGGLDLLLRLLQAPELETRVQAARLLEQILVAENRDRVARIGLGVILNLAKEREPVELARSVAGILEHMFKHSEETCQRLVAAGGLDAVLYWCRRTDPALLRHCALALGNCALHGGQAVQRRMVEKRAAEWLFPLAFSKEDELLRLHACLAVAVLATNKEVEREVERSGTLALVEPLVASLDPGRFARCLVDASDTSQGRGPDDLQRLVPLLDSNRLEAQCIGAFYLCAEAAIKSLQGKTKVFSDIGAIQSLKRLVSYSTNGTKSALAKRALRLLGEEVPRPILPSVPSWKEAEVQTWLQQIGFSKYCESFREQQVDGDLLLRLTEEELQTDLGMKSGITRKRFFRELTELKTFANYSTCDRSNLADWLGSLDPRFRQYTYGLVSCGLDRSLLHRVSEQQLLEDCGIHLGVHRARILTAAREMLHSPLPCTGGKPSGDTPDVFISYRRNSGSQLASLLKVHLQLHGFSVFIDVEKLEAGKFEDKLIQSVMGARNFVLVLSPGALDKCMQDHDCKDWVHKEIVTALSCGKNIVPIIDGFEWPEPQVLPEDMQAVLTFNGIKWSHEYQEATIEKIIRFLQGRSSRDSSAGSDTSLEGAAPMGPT
# [12] = P. berghei load reduction in hepatocytes – cell-based, HepG2, luciferase luminescence, HepG2 viability, primary screen (AID 624349; in the data active = parasite load remaining mostly below about 12%, no sharp cut-off; inactive = mostly above about 10%;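 also: 100% = mean of DMSO negative control wells on the same plate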); conditions: P. berghei liver stage in HepG2, luciferase luminescence, concentration not given here; parasite load remaining: stronger effect = lower value; viability: measured here: HepG2 viability without parasites
# [13] = test system: Aerobactin synthetase IucA (Klebsiella pneumoniae); test: inhibition of K. pneumoniae IucA enzyme – biochemical, Tocris library, absorbance (AID 1345561; call rule not given here;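 also: 100% = enzyme without compound and 0% = no enzyme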); conditions: purified IucA enzyme assay, absorbance (OD) read-out; stronger effect = lower value;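 tested at 8 µM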
# [14] = MELAS cybrid and Rieske KO viability enhancers – cell-based, MELAS cybrids, Rieske KO mouse fibroblasts, CellTiter-Glo, primary screen (AID 1508586;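 active = mean z-score across replicates of 1.96 or higher in either the MELAS or the Rieske mutant cell line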;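 also: z relative to plate mean and SD of compound and empty wells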); conditions: low glucose
# [15] = galactose survival enhancers in mitochondrial complex I cybrids – cell-based, galactose medium, ATP luminescence, primary screen (AID 1645843;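 active = z-score of at least 1.8 in each of two replicates, scored against plate mean and spread of sample wells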;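 also: positive z means more ATP and so rescue of galactose-driven cybrid death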); conditions: complex I mutant cybrid cells, 72 h, stronger effect = higher value
# [16] = viability loss in pontine glioma line – cell-based, JHH-DIPG-1, MIPE4.0, CellTiter-Glo, qHTS, dose response (AID 1347062; cut-off not given, nearly all actives have AC50 up to about 27 µM); conditions: JHH-DIPG-1 viability, CellTiter-Glo ATP luminescence
# [17] = growth inhibition of DIPG cells – cell-based, MIPE5.0 library, qHTS (AID 1347068; cut-off not given, nearly all actives have IC50 up to about 30 µM); conditions: SU-DIPG-XXV viability
# [18] = stronger effect = lower value, cell number ratio, induced over uninduced
# [19] = measured here: relative caspase fold change +Dox/-Dox
# [20] = measured here: total cells with miR-34 induction, stronger effect = lower value
# [21] = measured here: total cells without miR-34 induction
structure (smiles),measurement,setting,value
NC(=O)C1(N2CCCCC2)CCN(CCCC(=O)c2ccc(F)cc2)CC1,nuclear beta-catenin stimulation,[1]; at 10 µM,-0.9% (inactive)
same,nuclear beta-catenin stimulation,"[1]; stimulation, at 2 µM",-2%
same,insulin secretion stimulation,[2],-0.5% (inactive)
same,viability decrease,[3],-17.7% (inactive)
same,tube area decrease,[4],11.1% (inactive)
same,GLP1 secretion stimulation,[5],2.8% (inactive)
same,inhibition of viability,[6],15.3% (inactive)
same,viability decrease (inhibition),[7],12.8% (inactive)
same,viability decrease (inhibition),[8],-5.9% (inactive)
same,red/green cell ratio (normalised),"[9]; actives lie on both sides, counts scaled to control wells, 1 = unselective",0.88 (inactive)
same,normalised cell number,[9]; measured here: epithelial PC-3E GFP cell survival,1.16
same,normalised cell number,[9]; measured here: mesenchymal TEM4-18 mCherry cell survival,1.02
same,fold change,[10]; [18],0.938 (inactive)
same,fold change,[10]; [19],0.733
same,cell count,[10]; [20],8980
same,cell count,[10]; [21],9580
same,remaining NAD,[11],10 nM (inactive)
CN=C(NC#N)NCCSCc1csc(N=C(N)N)n1,parasite load remaining,[12],42.8% (inactive)
same,viability,[12],132%
same,nuclear beta-catenin stimulation,[1]; at 10 µM,-0.6% (inactive)
same,nuclear beta-catenin stimulation,"[1]; stimulation, at 2 µM",-1.8%
same,insulin secretion stimulation,[2],0.3% (inactive)
same,viability decrease,[3],5.8% (inactive)
same,tube area decrease,[4],14.5% (inactive)
same,GLP1 secretion stimulation,[5],0% (inactive)
same,inhibition of viability,[6],-2.7% (inactive)
same,viability decrease (inhibition),[7],-14.2% (inactive)
same,viability decrease (inhibition),[8],-5.4% (inactive)
same,remaining activity,[13],91.8% (inactive)
same,fold change,[10]; [18],0.914 (inactive) and 0.897 (inactive)
same,fold change,[10]; [19],0.888 and 0.977
same,cell count,[10]; [20],8420 and 9980
same,cell count,[10]; [21],9210 and 11100
same,z-score,"[14]; MELAS cybrid survival, CellTiter-Glo 48 h, stronger effect = higher value",-0.55 (inactive)
same,z-score,"[14]; Rieske KO mouse fibroblast survival, CellTiter-Glo 72 h",-0.51
same,z-score,[15],0.35 (inactive) and 0.345 (inactive)
O=C1OC(OC(=O)c2cccnc2Nc2cccc(C(F)(F)F)c2)c2ccccc21 (stereo not drawn),nuclear beta-catenin stimulation,[1]; at 10 µM,21.1% (inactive)
same,nuclear beta-catenin stimulation,"[1]; stimulation, at 2 µM",11%
same,insulin secretion stimulation,[2],2.7% (inactive)
same,viability decrease,[3],17.5% (inactive)
same,tube area decrease,[4],72.7% (active)
same,GLP1 secretion stimulation,[5],1.3% (inactive)
same,inhibition of viability,[6],10.2% (inactive)
same,viability decrease (inhibition),[7],115% (active)
same,viability decrease (inhibition),[8],31.2% (inactive)
same,remaining activity,[13],120% (inactive)
same,fold change,[10]; [18],0.992 (inactive)
same,fold change,[10]; [19],1.33
same,cell count,[10]; [20],7990
same,cell count,[10]; [21],8060
same,z-score,[15],-0.625 (inactive)
CC1(CN2CCC(n3c(=O)[nH]c4ccccc43)CC2)OCc2ccccc2-n2cccc21 (stereo not drawn),nuclear beta-catenin stimulation,[1]; at 10 µM,2.3% (inactive)
same,nuclear beta-catenin stimulation,"[1]; stimulation, at 2 µM",2%
same,insulin secretion stimulation,[2],-3.4% (inactive)
same,viability decrease,[3],78.6% (active)
same,tube area decrease,[4],7.2% (inactive)
same,GLP1 secretion stimulation,[5],3.3% (inactive)
same,inhibition of viability,[6],113% (active)
same,viability decrease (inhibition),[7],146% (active)
same,viability decrease (inhibition),[8],101% (active)
same,remaining activity,[13],97.5% (inactive)
same,outcome,[16],inactive
same,outcome,[17],inactive
same,fold change,[10]; [18],0.899 (inactive)
same,fold change,[10]; [19],1.14
same,cell count,[10]; [20],6010
same,cell count,[10]; [21],6680
same,z-score,[15],-0.665 (inactive)
